Assay results taken from the supplement of paper PMC13380429.

Test system: Vero E6 infected with SARS-CoV-2
Experiment: inhibition of SARS-CoV-2 cytopathic effect; higher = more antiviral protection, active = above 15
Details: 48 h

Measured: inhibition of SARS-CoV-2 cytopathic effect

CC(C)(C)C#Cc1cc(N(C(=O)[C@H]2CC[C@H](C)CC2)[C@H]2CC[C@@H](O)CC2)c(C(=O)O)s1
inactive: 1 nM 1.62% | 8.33 nM 2.19% | 100 nM -0.17% | 833.33 nM 1.33% | 10000 nM 1.51%

CS(=O)(=O)Nc1c(O)ccc2c1CCC[C@H]2C1=NCCN1
inactive: 1 nM 1.13% | 8.33 nM -1.43% | 100 nM -1.29% | 833.33 nM 0.49% | 10000 nM -3.82%

Nc1nc(OCc2cc(Br)cs2)c2[nH]cnc2n1 [lomeguatrib]
inactive: 1 nM -1% | 8.33 nM 0% | 100 nM 0.04% | 833.33 nM -0.89% | 10000 nM 0.11%

CC(C)(CCCCCC(O)CCCCCC(C)(C)C(=O)O)C(=O)O [bempedoic-acid]
inactive: 1 nM 0.91% | 8.33 nM 0.43% | 100 nM 0.18% | 833.33 nM 0.98% | 10000 nM 1.16%

C[C@@]1(O)[C@H](O)[C@@H](CO)O[C@H]1n1cnc2c(NC3CCCC3)nc(Cl)nc21
inactive: 1 nM 1.63% | 8.33 nM 2.06% | 100 nM 1.32% | 833.33 nM 0.53% | 10000 nM -0.13%

COc1cc(N)cn[n+]1-c1ccccc1 [amezinium]
inactive: 1 nM -1.03% | 8.33 nM -0.58% | 100 nM 0.21% | 833.33 nM 0.15% | 10000 nM -1.56%

NC(=O)c1ccc[n+]([C@@H]2O[C@H](COP(=O)([O-])OP(=O)(O)OC[C@H]3O[C@@H](n4cnc5c(N)ncnc54)[C@H](O)[C@@H]3O)[C@@H](O)[C@H]2O)c1 [nadide]
inactive: 1 nM -2.68% | 8.33 nM -2.65% | 100 nM -0.81% | 833.33 nM -0.61% | 10000 nM -0.54%
